Measured values as given in PubChem BioAssay AID1159580 (chemical genetic matrix, 2015).
Where “and” joins values, the source holds several entries; their conditions need not be identical. Equal values may be shown once. The campaign covered roughly 5,500 compounds. About 2,000 (36%) were called active. About 18% were inconclusive and are not listed. No stated cut-off is given here; in the data, active means normalized growth mostly below about 0.91 (no sharp cut-off); inconclusive means no clear call, values can overlap the other calls; inactive means mostly above about 0.92. The list shows a part of the results.

Test: chemical genetic growth profiling, strain panel (AID 1159580);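 further: tested at 20 µM; growth read once vehicle control cultures reached saturation at 30 °C; 1 = growth at the plate median or of vehicle wells; lower values mean less growth of the strain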
Settings: growth OD

Measured: normalized growth

Cc1ccc(S(=O)(=O)NC(=O)NN2CCCCCC2)cc1
inactive: S. cerevisiae deletion strains, locus YJR075W, strain HOC1, active compounds read low 1.03 | S. cerevisiae deletion strains, locus YKL009W, strain mrt4, active compounds read low 1.03 | S. cerevisiae deletion strains, locus YKL068W, active compounds read low 0.988 | S. cerevisiae deletion strains, locus YKL085W, strain MDH1 (second series), active compounds read low 0.977 | S. cerevisiae deletion strains, locus YKL085W, strain MDH1, active compounds read low 0.977 | S. cerevisiae deletion strains, locus YKL160W, strain elf1, active compounds read low 0.957 | S. cerevisiae deletion strains, locus YKL190W, strain CNB1, active compounds read low 1 | S. cerevisiae deletion strains, locus YKR001C, strain vps1, active compounds read low 0.981 | S. cerevisiae deletion strains, locus YKR026C, strain gcn3, active compounds read low 0.992 | S. cerevisiae deletion strains, locus YKR091W, strain srl3, active compounds read low 0.983 | S. cerevisiae deletion strains, locus YLL001W, strain dnm1, active compounds read low 0.982 | S. cerevisiae deletion strains, locus YLL026W, active compounds read low 0.995 | S. cerevisiae deletion strains, locus YLL041C, strain sdh2, active compounds read low 0.99 | S. cerevisiae deletion strains, locus YLR027C, strain aat2, active compounds read low 0.99 | S. cerevisiae deletion strains, locus YLR039C, strain RIC1, active compounds read low 0.954 | S. cerevisiae deletion strains, locus YLR058C, strain SHM2, active compounds read low 0.992 | S. cerevisiae deletion strains, locus YLR102C, strain apc9, active compounds read low 0.985 | S. cerevisiae deletion strains, locus YLR113W, strain HOG1, active compounds read low 1.03 | S. cerevisiae deletion strains, locus YLR221C, strain rsa3, active compounds read low 1.02 | S. cerevisiae deletion strains, locus YLR258W, strain gsy2, active compounds read low 0.98 | S. cerevisiae deletion strains, locus YLR262C, strain YPT6 (second series), active compounds read low 0.961 | S. cerevisiae deletion strains, locus YLR262C, strain YPT6, active compounds read low 0.962 | S. cerevisiae deletion strains, locus YLR268W, strain sec22, active compounds read low 0.983 | S. cerevisiae deletion strains, locus YLR320W, strain mms22, active compounds read low 0.996 | S. cerevisiae deletion strains, locus YLR330W, strain CHS5, active compounds read low 0.994 | S. cerevisiae deletion strains, locus YLR342W, strain FKS1 (second series), active compounds read low 0.941 | S. cerevisiae deletion strains, locus YLR342W, strain FKS1, active compounds read low 0.987 | S. cerevisiae deletion strains, locus YLR357W, strain rsc2, active compounds read low 0.928 | S. cerevisiae deletion strains, locus YLR370C, strain arc18, active compounds read low 0.968 | S. cerevisiae deletion strains, locus YLR371W, strain rom2, active compounds read low 0.977 | S. cerevisiae deletion strains, locus YLR384C, strain iki3, active compounds read low 0.992 | S. cerevisiae deletion strains, locus YLR418C, strain cdc73, active compounds read low 0.989 | S. cerevisiae deletion strains, locus YML016C, strain PPZ1, active compounds read low 0.991 | S. cerevisiae deletion strains, locus YML032C, strain rad52, active compounds read low 0.992 | S. cerevisiae deletion strains, locus YML120C, strain ndi1, active compounds read low 1 | S. cerevisiae deletion strains, locus YML124C, strain tub3, active compounds read low 0.988 | S. cerevisiae deletion strains, locus YMR058W, strain fet3, active compounds read low 0.994 | S. cerevisiae deletion strains, locus YMR078C, strain ctf18, active compounds read low 0.968 | S. cerevisiae deletion strains, locus YMR125W, strain sto1, active compounds read low 0.988 | S. cerevisiae deletion strains, locus YMR129W, active compounds read low 0.987 | S. cerevisiae deletion strains, locus YMR205C, strain PFK2, active compounds read low 1.01 | S. cerevisiae deletion strains, locus YMR223W, strain ubp8, active compounds read low 0.97 | S. cerevisiae deletion strains, locus YMR231W, strain pep5, active compounds read low 0.986 | S. cerevisiae deletion strains, locus YMR263W, strain SAP30, active compounds read low 0.998 | S. cerevisiae deletion strains, locus YMR307W, strain GAS1, active compounds read low 0.956 and 1 | S. cerevisiae deletion strains, locus YNL067W, strain RPL9B, active compounds read low 1.02 | S. cerevisiae deletion strains, locus YNL071W, strain lat1, active compounds read low 0.99 | S. cerevisiae deletion strains, locus YNL128W, strain TEP1, active compounds read low 0.988 | S. cerevisiae deletion strains, locus YNL153C, strain GIM3, active compounds read low 1.05 and 1 | S. cerevisiae deletion strains, locus YNL175C, strain NOP13, active compounds read low 0.991 | S. cerevisiae deletion strains, locus YNL183C, strain NPR1, active compounds read low 0.946 | S. cerevisiae deletion strains, locus YNL197C, strain WHI3, active compounds read low 0.974 | S. cerevisiae deletion strains, locus YNL209W, strain ssb2, active compounds read low 0.968 | S. cerevisiae deletion strains, locus YNL224C, strain SQS1, active compounds read low 1 | S. cerevisiae deletion strains, locus YNL233W, strain BNI4, active compounds read low 1.04 | S. cerevisiae deletion strains, locus YNL248C, strain rpa49, active compounds read low 0.961 | S. cerevisiae deletion strains, locus YNL250W, strain rad50, active compounds read low 0.949 | S. cerevisiae deletion strains, locus YNL271C, strain bni1, active compounds read low 0.983 | S. cerevisiae deletion strains, locus YNL298W, strain CLA4, active compounds read low 0.965 | S. cerevisiae deletion strains, locus YNL307C, strain MCK1, active compounds read low 0.983 | S. cerevisiae deletion strains, locus YNL322C, strain KRE1 (second series), active compounds read low 0.965 | S. cerevisiae deletion strains, locus YNL322C, strain KRE1, active compounds read low 1 | S. cerevisiae deletion strains, locus YNR049C, strain mso1, active compounds read low 0.967 | S. cerevisiae deletion strains, locus YNR052C, strain pop2, active compounds read low 0.974 | S. cerevisiae deletion strains, locus YOL006C, strain TOP1, active compounds read low 1.02 | S. cerevisiae deletion strains, locus YOL012C, strain htz1 1.06 | S. cerevisiae deletion strains, locus YOL147C, strain pex11, active compounds read low 0.975 | S. cerevisiae deletion strains, locus YOR001W, strain rrp6, active compounds read low 1.03 | S. cerevisiae deletion strains, locus YOR061W, strain CKA2, active compounds read low 0.994 | S. cerevisiae deletion strains, locus YOR069W, strain VPS5, active compounds read low 0.994 | S. cerevisiae deletion strains, locus YOR070C, strain gyp1, active compounds read low 0.979 | S. cerevisiae deletion strains, locus YOR080W, strain dia2, active compounds read low 0.979 | S. cerevisiae deletion strains, locus YOR083W, strain WHI5 (second series), active compounds read low 0.971 | S. cerevisiae deletion strains, locus YOR083W, strain WHI5, active compounds read low 0.927 | S. cerevisiae deletion strains, locus YOR106W, strain vam3, active compounds read low 0.984 | S. cerevisiae deletion strains, locus YOR136W, strain idh2, active compounds read low 0.984 | S. cerevisiae deletion strains, locus YOR144C, strain elg1, active compounds read low 0.974 | S. cerevisiae deletion strains, locus YOR184W, strain ser1, active compounds read low 1 | S. cerevisiae deletion strains, locus YOR231W, strain MKK1, active compounds read low 1 | S. cerevisiae deletion strains, locus YOR265W, strain rbl2, active compounds read low 1 | S. cerevisiae deletion strains, locus YOR270C, strain vph1, active compounds read low 1.02 | S. cerevisiae deletion strains, locus YOR290C, strain snf2, active compounds read low 0.957 | S. cerevisiae deletion strains, locus YOR316C, strain cot1, active compounds read low 0.992 | S. cerevisiae deletion strains, locus YPL051W, strain arl3, active compounds read low 0.969 | S. cerevisiae deletion strains, locus YPL078C, strain atp4, active compounds read low 0.98 | S. cerevisiae deletion strains, locus YPL106C, strain sse1, active compounds read low 0.957 | S. cerevisiae deletion strains, locus YPL240C, strain hsp82, active compounds read low 0.988 | S. cerevisiae deletion strains, locus YPL241C, strain CIN2, active compounds read low 0.999 | S. cerevisiae deletion strains, locus YPL256C, strain CLN2, active compounds read low 1.01 | S. cerevisiae deletion strains, locus YPR119W, strain clb2, active compounds read low 0.983 | S. cerevisiae deletion strains, locus YPR141C, strain kar3, active compounds read low 0.976 | S. cerevisiae deletion strains, locus YPR163C, strain tif3, active compounds read low 0.982 | S. cerevisiae deletion strains, locus YPR167C, strain met16, active compounds read low 0.991 | S. cerevisiae deletion strains, strain wtn01, active compounds read low 1.01 | S. cerevisiae strains, strain wild type, active compounds read low 1
